Data published in PubChem BioAssay (NCI).
This is part of a sample that, as a whole, favours compounds with a hit. Of some 83,000 tested, about 20% had one in any assay.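 Compound tested at a single concentration for 48 hours in 96-well plates; a percent growth value below 10 was scored as active.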 A number with no mark means an inactive call. Calls of active or inactive are those of the source.

What was measured:
Assay in all cases: NCI-60 one-dose screen, 48 h (100 = growth as untreated, 0 = no growth, -100 = all killed)
Details in all cases: 10 µM unless noted
DU-145 prostate = tested on: DU-145 prostate
K-562 leukemia = tested on: K-562 leukemia
MALME-3M melanoma = tested on: MALME-3M melanoma
MDA-MB-231 breast = tested on: MDA-MB-231 breast
RXF 393 renal = tested on: RXF 393 renal
SF-268 CNS = tested on: SF-268 CNS
SF-295 CNS = tested on: SF-295 CNS
SF-539 CNS = tested on: SF-539 CNS
UACC-257 melanoma = tested on: UACC-257 melanoma
M14 melanoma = tested on: M14 melanoma

COc1ccc2nc3nc4ccc[nH]c4cc3c2c1
growth (DU-145 prostate): 88.3% | growth (K-562 leukemia): 99.6% | growth (MALME-3M melanoma): 90% | growth (MDA-MB-231 breast): 98% | growth (RXF 393 renal): 101% | growth (SF-268 CNS): 84.5% | growth (SF-295 CNS): 112% | growth (SF-539 CNS): 94% | growth (UACC-257 melanoma): 115% | growth (M14 melanoma): 101%

CSc1nc(-c2ccco2)c2c(N)[nH]nc2n1
growth (DU-145 prostate): 102% | growth (K-562 leukemia): 85.6% | growth (MALME-3M melanoma): 119% | growth (MDA-MB-231 breast): 99.1% | growth (RXF 393 renal): 118% | growth (SF-268 CNS): 104% | growth (SF-295 CNS): 102% | growth (SF-539 CNS): 97.5% | growth (UACC-257 melanoma): 129% | growth (M14 melanoma): 120%

COc1cc(-c2csc(NC(=O)Nc3ccc(C(F)(F)F)cc3)n2)cc(OC)c1OC
growth (DU-145 prostate): 20.8% | growth (K-562 leukemia): 7.21% (active) | growth (MALME-3M melanoma): -12.1% (active) | growth (MDA-MB-231 breast): -14.3% (active) | growth (RXF 393 renal): -4.21% (active) | growth (SF-268 CNS): 29.1% | growth (SF-295 CNS): -12.4% (active) | growth (SF-539 CNS): 16% | growth (UACC-257 melanoma): -18.1% (active) | growth (M14 melanoma): 5.54% (active)

COc1cc(/C=N/Nc2nc(-c3ccc(F)cc3)c(C#N)c(N3CCOCC3)n2)ccc1O
growth (DU-145 prostate): 96.3% | growth (K-562 leukemia): 85.3% | growth (MALME-3M melanoma): 122% | growth (MDA-MB-231 breast): 99.8% | growth (RXF 393 renal): -0.23% (active) | growth (SF-268 CNS): 99.8% | growth (SF-295 CNS): 106% | growth (SF-539 CNS): 93.7% | growth (UACC-257 melanoma): 102% | growth (M14 melanoma): 114%

O=C1CC23OC(C(O)c4ccccc4N12)C1C(c2ccccc2)=NOC13 (stereo not given)
growth (DU-145 prostate): 81.9% | growth (K-562 leukemia): 16.1% | growth (MALME-3M melanoma): 49.8% | growth (MDA-MB-231 breast): 52.9% | growth (RXF 393 renal): 71.5% | growth (SF-268 CNS): 64.1% | growth (SF-295 CNS): 42.3% | growth (SF-539 CNS): 50% | growth (UACC-257 melanoma): 89.2% | growth (M14 melanoma): 16.1%

COc1cc(-c2cn(-c3ccc(Cl)c(Cl)c3)c(=O)[nH]2)cc(OC)c1OC
growth (DU-145 prostate): 100% | growth (K-562 leukemia): 84.3% | growth (MALME-3M melanoma): 60.9% | growth (MDA-MB-231 breast): 71.5% | growth (RXF 393 renal): 86.4% | growth (SF-268 CNS): 87.6% | growth (SF-295 CNS): 104% | growth (SF-539 CNS): 91.3% | growth (UACC-257 melanoma): 87.4% | growth (M14 melanoma): 95.2%

NC(=O)c1ccc2nc3c(n2c1)C(=O)C(=O)c1ccccc1-3
growth (DU-145 prostate): -96.3% (active) | growth (K-562 leukemia): -28.2% (active) | growth (MALME-3M melanoma): -97.3% (active) | growth (MDA-MB-231 breast): -17.3% (active) | growth (RXF 393 renal): -96.5% (active) | growth (SF-268 CNS): -70.2% (active) | growth (SF-295 CNS): -98.7% (active) | growth (SF-539 CNS): -98.5% (active) | growth (UACC-257 melanoma): -98.3% (active) | growth (M14 melanoma): -88% (active)

CC[C@]12C=CCN3CC[C@@]4(c5cc(NC(=O)CCC(=O)O[C@H]6CC[C@H]7[C@@H]8CC[C@H]9CC(=O)CC[C@]9(C)[C@H]8CC[C@]67C)c(OC)cc5N(C)[C@H]4[C@@](O)(C(=O)OC)[C@@H]1OC(C)=O)[C@@H]32
growth (DU-145 prostate): 86.8% | growth (K-562 leukemia): 41.7% | growth (MALME-3M melanoma): 77.7% | growth (MDA-MB-231 breast): 83% | growth (RXF 393 renal): 66.2% | growth (SF-268 CNS): 74.3% | growth (SF-295 CNS): 68.4% | growth (SF-539 CNS): 74.1% | growth (UACC-257 melanoma): 94.5% | growth (M14 melanoma): 67.5%
